Test results from PubChem BioAssay AID651871 (Sanford-Burnham Center for Chemical Genomics, 2012).
Values joined by “and” are separate entries in the source; they are usually repeats but may differ in a detail not shown here. Equal entries are not always repeated.

system: HL-1; test: protection of cardiomyocytes from stress damage, SAR follow-up, cell-based, panel, H9c2 and HL-1, ATP luminescence, set 2 (AID 651871); conditions: H9c2/HL-1 cardiomyocytes, 2-deoxyglucose stress, with 2-deoxyglucose, run 11, at 79 µM (top of the series);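 note: cells exposed to stressor for 2 h before ATP readout; reference of the scale not given here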

| SMILES | activity (protection/inhibition) |
| --- | --- |
| CCOC(=O)c1cccc(NC(=O)CNC(=O)c2cc(-c3cc(OC)c(OC)c(OC)c3)nc3ccccc23)c1 | 66.5% |
| COc1ccc2nc(-c3cc(OC)c(OC)c(OC)c3)cc(C(=O)NCC(=O)Nc3ccc(C(C)=O)cc3)c2c1 | 89% |
| COc1ccc2c(c1OC)C(=O)N1c3ccccc3C(=O)N(Cc3cccc(Cl)c3Cl)C21 (stereo not drawn) | 42.6% and -9.56% |
